# In PubChem BioAssay AID1159580 (chemical genetic matrix, 2015):
# The whole screen tested about 5,500 compounds, of which about 2,000 (36%) were called active. About 18% were inconclusive and are not listed. The list shows a part of the results. A number with no mark means an inactive call. Cut-off read from the data, not from the text of the source: active = normalized growth mostly below about 0.91 (no sharp cut-off); inconclusive = no clear call, values can overlap the other calls; inactive = mostly above about 0.92.
# Test: chemical genetic growth profiling, strain panel (AID 1159580);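 note: tested at 20 µM; growth read once vehicle control cultures reached saturation at 30 °C; 1 = growth at the plate median or of vehicle wells; lower values mean less growth of the strain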
# Details: S. cerevisiae deletion strains, growth OD
smiles,measurement,setting,value
CC(=O)O.CC(=O)O.[Cd],normalized growth,"locus YAL013W, strain DEP1, hits give low values",0.225 (active)
same,normalized growth,"locus YAL021C, strain ccr4, hits give low values",0.629 (active)
same,normalized growth,"locus YAL026C, strain drs2, hits give low values",0.436 (active)
same,normalized growth,"locus YAL030W, strain snc1, hits give low values",0.77 (active)
same,normalized growth,"locus YBL061C, strain skt5, hits give low values",0.771 (active)
same,normalized growth,"locus YBR009C, strain hhf1, hits give low values",0.606 (active)
same,normalized growth,"locus YBR021W, strain FUR4, hits give low values",0.106 (active)
same,normalized growth,"locus YBR023C, strain chs3, hits give low values",0.743 (active)
same,normalized growth,"locus YBR171W, strain sec66, hits give low values",0.786 (active)
same,normalized growth,"locus YBR229C, strain ROT2, hits give low values",0.747 (active)
same,normalized growth,"locus YBR231C, strain swc5, hits give low values",0.666 (active)
same,normalized growth,"locus YBR279W, strain paf1, hits give low values",0.635 (active)
same,normalized growth,"locus YCL011C, strain gbp2, hits give low values",0.632 (active)
same,normalized growth,"locus YCL016C, strain dcc1, hits give low values",0.754 (active)
same,normalized growth,"locus YCL029C, strain bik1, hits give low values",0.313 (active)
same,normalized growth,"locus YCL061C, strain MRC1, hits give low values",0.783 (active)
same,normalized growth,"locus YCL069W, strain vba3, hits give low values",0.762 (active)
same,normalized growth,"locus YCR088W, strain abp1, hits give low values",0.654 (active)
same,normalized growth,"locus YDL005C, strain med2, hits give low values",0.513 (active)
same,normalized growth,"locus YDL035C, strain GPR1, hits give low values",0.243 (active)
same,normalized growth,"locus YDL040C, strain nat1, hits give low values",0.589 (active)
same,normalized growth,"locus YDL074C, strain BRE1, hits give low values",0.25 (active)
same,normalized growth,"locus YDL101C, strain DUN1, hits give low values",0.177 (active)
same,normalized growth,"locus YDL134C, strain PPH21, hits give low values",0.467 (active)
same,normalized growth,"locus YDL185W, strain tfp1, hits give low values",0.482 (active)
same,normalized growth,"locus YDL192W, strain arf1, hits give low values",0.144 (active)
same,normalized growth,"locus YDR001C, strain nth1, hits give low values",0.845 (active)
same,normalized growth,"locus YDR069C, strain doa4, hits give low values",0.107 (active)
same,normalized growth,"locus YDR101C, strain arx1, hits give low values",0.319 (active)
same,normalized growth,"locus YDR137W, strain rgp1, hits give low values",0.375 (active)
same,normalized growth,"locus YDR150W, strain NUM1, hits give low values",0.175 (active)
same,normalized growth,"locus YDR159W, strain sac3, hits give low values",0.828 (active)
same,normalized growth,"locus YDR162C, strain NBP2, hits give low values",0.111 (active)
same,normalized growth,"locus YDR195W, strain ref2",0.512 (active)
same,normalized growth,"locus YDR297W, strain sur2, hits give low values",0.727 (active)
same,normalized growth,"locus YDR318W, strain mcm21, hits give low values",0.264 (active)
same,normalized growth,"locus YDR334W, strain swr1, hits give low values",0.532 (active)
same,normalized growth,"locus YDR335W, strain msn5, hits give low values",0.782 (active)
same,normalized growth,"locus YDR388W, hits give low values",0.0738 (active)
same,normalized growth,"locus YDR392W, strain spt3, hits give low values",0.299 (active)
same,normalized growth,"locus YDR502C, strain sam2, hits give low values",0.464 (active)
same,normalized growth,"locus YEL003W, strain gim4, hits give low values",0.681 (active)
same,normalized growth,"locus YEL037C, strain rad23, hits give low values",0.786 (active)
same,normalized growth,"locus YEL061C, strain CIN8 (second series), hits give low values",0.866 (active)
same,normalized growth,"locus YEL061C, strain CIN8, hits give low values",0.342 (active)
same,normalized growth,"locus YER015W, strain faa2, hits give low values",0.632 (active)
same,normalized growth,"locus YER016W, strain bim1, hits give low values",0.702 (active)
same,normalized growth,"locus YER110C, hits give low values",0.499 (active)
same,normalized growth,"locus YER111C, strain swi4, hits give low values",0.872 (active)
same,normalized growth,"locus YER155C, strain BEM2 (second series), hits give low values",0.446 (active)
same,normalized growth,"locus YER155C, strain BEM2, hits give low values",0.519 (active)
same,normalized growth,"locus YER167W, strain BCK2, hits give low values",0.269 (active)
same,normalized growth,"locus YFR010W, strain ubp6, hits give low values",0.356 (active)
same,normalized growth,"locus YGL078C, strain dbp3, hits give low values",0.466 (active)
same,normalized growth,"locus YGL086W, strain mad1, hits give low values",0.256 (active)
same,normalized growth,"locus YGL167C, strain pmr1, hits give low values",0.493 (active)
same,normalized growth,"locus YGL173C, strain kem1, hits give low values",0.68 (active)
same,normalized growth,"locus YGL227W, strain vid30, hits give low values",0.901 (active)
same,normalized growth,"locus YGL240W, strain doc1, hits give low values",0.711 (active)
same,normalized growth,"locus YGL248W, strain PDE1, hits give low values",0.356 (active)
same,normalized growth,"locus YGL253W, strain hxk2, hits give low values",0.825 (active)
same,normalized growth,"locus YGR078C, strain PAC10, hits give low values",0.721 (active)
same,normalized growth,"locus YGR135W, strain pre9, hits give low values",0.565 (active)
same,normalized growth,"locus YGR229C, strain SMI1, hits give low values",0.11 (active)
same,normalized growth,"locus YGR252W, strain gcn5, hits give low values",0.253 (active)
same,normalized growth,"locus YHR013C, strain ard1, hits give low values",0.303 (active)
same,normalized growth,"locus YHR027C, strain rpn1, hits give low values",0.58 (active)
same,normalized growth,"locus YHR030C, strain SLT2, hits give low values",0.508 (active)
same,normalized growth,"locus YHR079C, strain IRE1 (second series), hits give low values",0.196 (active)
same,normalized growth,"locus YHR094C, strain hxt1, hits give low values",0.529 (active)
same,normalized growth,"locus YHR129C, strain ARP1, hits give low values",0.563 (active)
same,normalized growth,"locus YHR142W, strain chs7, hits give low values",0.761 (active)
same,normalized growth,"locus YHR200W, strain rpn10, hits give low values",0.513 (active)
same,normalized growth,"locus YIL066C, strain RNR3, hits give low values",0.27 (active)
same,normalized growth,"locus YIL073C, strain SPO22, hits give low values",0.134 (active)
same,normalized growth,"locus YIL125W, strain kgd1, hits give low values",0.356 (active)
same,normalized growth,"locus YIR030C, strain dcg1, hits give low values",0.383 (active)
same,normalized growth,"locus YJL092W, strain hpr5, hits give low values",0.744 (active)
same,normalized growth,"locus YJL095W, strain BCK1 (second series), hits give low values",0.669 (active)
same,normalized growth,"locus YJL095W, strain BCK1, hits give low values",0.266 (active)
same,normalized growth,"locus YJL115W, strain asf1, hits give low values",0.858 (active)
same,normalized growth,"locus YJL129C, strain trk1, hits give low values",1.1
same,normalized growth,"locus YJL134W, strain LCB3, hits give low values",0.643 (active)
same,normalized growth,"locus YJL154C, strain vps35, hits give low values",0.485 (active)
same,normalized growth,"locus YJL164C, strain tpk1, hits give low values",0.684 (active)
same,normalized growth,"locus YJL166W, strain qcr8, hits give low values",0.59 (active)
same,normalized growth,"locus YJL168C, strain set2, hits give low values",0.4 (active)
same,normalized growth,"locus YJL187C, strain SWE1 (second series), hits give low values",0.326 (active)
same,normalized growth,"locus YJL187C, strain SWE1, hits give low values",0.771 (active)
